Source: PubChem BioAssay AID1159580 (chemical genetic matrix, 2015)
In all, about 5,500 compounds went through this assay and about 2,000 (36%) were called active. Another 18% or so got no clear call; they are omitted. No stated cut-off is given here; in the data, active means normalized growth mostly below about 0.91 (no sharp cut-off); inconclusive means no clear call, values can overlap the other calls; inactive means mostly above about 0.92. This is one part of the list.

Assay: chemical genetic growth profiling, strain panel (AID 1159580);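 further: tested at 20 µM; growth read once vehicle control cultures reached saturation at 30 °C; 1 = growth at the plate median or of vehicle wells; lower values mean less growth of the strain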
Conditions: growth OD

Measured: normalized growth

CC(C)CCCC(C)C1CCC2C3CC[C@H]4C[C@@H](O)CC[C@]4(C)C3CC[C@]12C (stereo not given in full)
inactive: S. cerevisiae deletion strains, locus YAL013W, strain DEP1, active compounds read low 1 | S. cerevisiae deletion strains, locus YBR021W, strain FUR4, active compounds read low 1 | S. cerevisiae deletion strains, locus YBR229C, strain ROT2, active compounds read low 1.01 | S. cerevisiae deletion strains, locus YCL029C, strain bik1, active compounds read low 1.03 | S. cerevisiae deletion strains, locus YDL035C, strain GPR1, active compounds read low 1 | S. cerevisiae deletion strains, locus YDL074C, strain BRE1, active compounds read low 1.02 | S. cerevisiae deletion strains, locus YDL101C, strain DUN1, active compounds read low 1.01 | S. cerevisiae deletion strains, locus YDL185W, strain tfp1, active compounds read low 1.01 | S. cerevisiae deletion strains, locus YDL192W, strain arf1, active compounds read low 1.01 | S. cerevisiae deletion strains, locus YDR101C, strain arx1, active compounds read low 1.04 | S. cerevisiae deletion strains, locus YDR162C, strain NBP2, active compounds read low 0.987 | S. cerevisiae deletion strains, locus YDR318W, strain mcm21, active compounds read low 0.984 | S. cerevisiae deletion strains, locus YDR388W, active compounds read low 0.997 | S. cerevisiae deletion strains, locus YDR502C, strain sam2, active compounds read low 1.03 | S. cerevisiae deletion strains, locus YEL061C, strain CIN8, active compounds read low 0.995 | S. cerevisiae deletion strains, locus YER110C, active compounds read low 1 | S. cerevisiae deletion strains, locus YER155C, strain BEM2, active compounds read low 0.997 | S. cerevisiae deletion strains, locus YER167W, strain BCK2, active compounds read low 0.997 | S. cerevisiae deletion strains, locus YGL078C, strain dbp3, active compounds read low 1.02 | S. cerevisiae deletion strains, locus YGL086W, strain mad1, active compounds read low 1.03 | S. cerevisiae deletion strains, locus YGL248W, strain PDE1, active compounds read low 1 | S. cerevisiae deletion strains, locus YGR135W, strain pre9, active compounds read low 0.99 | S. cerevisiae deletion strains, locus YGR229C, strain SMI1, active compounds read low 1 | S. cerevisiae deletion strains, locus YGR252W, strain gcn5, active compounds read low 0.96 | S. cerevisiae deletion strains, locus YHR030C, strain SLT2, active compounds read low 0.996 | S. cerevisiae deletion strains, locus YHR079C, strain IRE1 (second series), active compounds read low 0.995 | S. cerevisiae deletion strains, locus YHR094C, strain hxt1, active compounds read low 0.995 | S. cerevisiae deletion strains, locus YHR129C, strain ARP1, active compounds read low 1.01 | S. cerevisiae deletion strains, locus YHR200W, strain rpn10, active compounds read low 1.01 | S. cerevisiae deletion strains, locus YIL066C, strain RNR3, active compounds read low 1 | S. cerevisiae deletion strains, locus YIL073C, strain SPO22, active compounds read low 1.02 | S. cerevisiae deletion strains, locus YIL125W, strain kgd1, active compounds read low 1.01 | S. cerevisiae deletion strains, locus YIR030C, strain dcg1, active compounds read low 1 | S. cerevisiae deletion strains, locus YJL095W, strain BCK1, active compounds read low 0.997 | S. cerevisiae deletion strains, locus YJL134W, strain LCB3, active compounds read low 1.01 | S. cerevisiae deletion strains, locus YJL168C, strain set2, active compounds read low 1 | S. cerevisiae deletion strains, locus YJL187C, strain SWE1 (second series), active compounds read low 1.01 | S. cerevisiae deletion strains, locus YJR043C, strain POL32, active compounds read low 0.988 | S. cerevisiae deletion strains, locus YKL009W, strain mrt4, active compounds read low 0.997 | S. cerevisiae deletion strains, locus YKL068W, active compounds read low 0.999 | S. cerevisiae deletion strains, locus YKL085W, strain MDH1 (second series), active compounds read low 0.994 | S. cerevisiae deletion strains, locus YKL085W, strain MDH1, active compounds read low 0.994 | S. cerevisiae deletion strains, locus YKL190W, strain CNB1, active compounds read low 0.994 | S. cerevisiae deletion strains, locus YKR001C, strain vps1, active compounds read low 1.01 | S. cerevisiae deletion strains, locus YLR039C, strain RIC1, active compounds read low 1.05 | S. cerevisiae deletion strains, locus YLR058C, strain SHM2, active compounds read low 0.987 | S. cerevisiae deletion strains, locus YLR102C, strain apc9, active compounds read low 1.01 | S. cerevisiae deletion strains, locus YLR262C, strain YPT6, active compounds read low 1.08 | S. cerevisiae deletion strains, locus YLR268W, strain sec22, active compounds read low 1.04 | S. cerevisiae deletion strains, locus YLR330W, strain CHS5, active compounds read low 0.989 | S. cerevisiae deletion strains, locus YLR342W, strain FKS1 (second series), active compounds read low 1.01 | S. cerevisiae deletion strains, locus YLR371W, strain rom2, active compounds read low 1 | S. cerevisiae deletion strains, locus YLR418C, strain cdc73, active compounds read low 1.01 | S. cerevisiae deletion strains, locus YML016C, strain PPZ1, active compounds read low 1.01 | S. cerevisiae deletion strains, locus YML032C, strain rad52, active compounds read low 0.975 | S. cerevisiae deletion strains, locus YML124C, strain tub3, active compounds read low 0.996 | S. cerevisiae deletion strains, locus YMR078C, strain ctf18, active compounds read low 1 | S. cerevisiae deletion strains, locus YMR223W, strain ubp8, active compounds read low 0.989 | S. cerevisiae deletion strains, locus YMR263W, strain SAP30, active compounds read low 0.999 | S. cerevisiae deletion strains, locus YMR307W, strain GAS1, active compounds read low 1.06 | S. cerevisiae deletion strains, locus YNL067W, strain RPL9B, active compounds read low 1.01 | S. cerevisiae deletion strains, locus YNL128W, strain TEP1, active compounds read low 0.972 | S. cerevisiae deletion strains, locus YNL233W, strain BNI4, active compounds read low 1.01 | S. cerevisiae deletion strains, locus YNL250W, strain rad50, active compounds read low 0.997 | S. cerevisiae deletion strains, locus YNL271C, strain bni1, active compounds read low 1.01 | S. cerevisiae deletion strains, locus YNL298W, strain CLA4, active compounds read low 1 | S. cerevisiae deletion strains, locus YNL307C, strain MCK1, active compounds read low 1.01 | S. cerevisiae deletion strains, locus YNL322C, strain KRE1, active compounds read low 0.998 | S. cerevisiae deletion strains, locus YNR052C, strain pop2, active compounds read low 0.996 | S. cerevisiae deletion strains, locus YOL012C, strain htz1 1.64 | S. cerevisiae deletion strains, locus YOL147C, strain pex11, active compounds read low 1 | S. cerevisiae deletion strains, locus YOR061W, strain CKA2, active compounds read low 0.997 | S. cerevisiae deletion strains, locus YOR069W, strain VPS5, active compounds read low 1 | S. cerevisiae deletion strains, locus YOR136W, strain idh2, active compounds read low 1.01 | S. cerevisiae deletion strains, locus YOR144C, strain elg1, active compounds read low 1 | S. cerevisiae deletion strains, locus YOR184W, strain ser1, active compounds read low 1.03 | S. cerevisiae deletion strains, locus YOR316C, strain cot1, active compounds read low 1 | S. cerevisiae deletion strains, locus YPL055C, strain LGE1, active compounds read low 0.992 | S. cerevisiae deletion strains, locus YPL241C, strain CIN2, active compounds read low 0.99 | S. cerevisiae deletion strains, locus YPR119W, strain clb2, active compounds read low 0.998 | S. cerevisiae deletion strains, locus YPR141C, strain kar3, active compounds read low 1 | S. cerevisiae deletion strains, locus YPR163C, strain tif3, active compounds read low 1 | S. cerevisiae deletion strains, locus YPR167C, strain met16, active compounds read low 0.994 | S. cerevisiae deletion strains, strain wtn01, active compounds read low 1.04 | S. cerevisiae strains, strain wild type, active compounds read low 0.976
